“And” between values parts separate entries of the source, which are not always exact repeats. Identical values can stand only once. Results filed as inconclusive are left out. Where a call stands in place of a potency, no number is given. Some compounds were tested as several samples or in several runs, with calls that do not always agree. The source made the active and inactive calls. Unless noted, calls come from the whole dose curve.
Columns and labels:
[1] = Nuclear factor erythroid 2-related factor 2/antioxidant responsive element (Nrf2/ARE) small molecule agonists: qHTS cell viability counter screen in human keratinocytes (AID 1919968; active = well fitted curve in the direction sought with a large enough effect in the repeat runs; an effect the other way counts as inactive or inconclusive; note: nearly all actives have a fitted effect of over 55% in size; note: potency is the fitted concentration of half-maximal effect)
Method in brief: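 KeratinoSens HaCaT cells, 1,500/well, preincubated 5 h, then exposed to compounds in DMSO for 23 h at 37 C/5% CO2. Viability read as CellTiter-Fluor fluorescence after 1 h, in the same wells as the ARE-luciferase read.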

[2] = Nuclear factor erythroid 2-related factor 2/antioxidant responsive element (Nrf2/ARE) small molecule agonists: luciferase reporter gene qHTS assay in human keratinocytes (AID 1919969); note: nearly all actives have a fitted effect of over 35% in size; note: potency is the fitted concentration of half-maximal effect
[3] = biological target: Gonadotropin-releasing hormone receptor (Homo sapiens) (UniProt P30968); assay: Human gonadotropin-releasing hormone receptor (GnRHR) small molecule agonists, calcium flux assay in GnRHR-HEK293 cells (AID 1920063); note: nearly all actives have a fitted effect of over 35% in size
Chain of Gonadotropin-releasing hormone receptor (Homo sapiens) (P30968 whole entry, looked up): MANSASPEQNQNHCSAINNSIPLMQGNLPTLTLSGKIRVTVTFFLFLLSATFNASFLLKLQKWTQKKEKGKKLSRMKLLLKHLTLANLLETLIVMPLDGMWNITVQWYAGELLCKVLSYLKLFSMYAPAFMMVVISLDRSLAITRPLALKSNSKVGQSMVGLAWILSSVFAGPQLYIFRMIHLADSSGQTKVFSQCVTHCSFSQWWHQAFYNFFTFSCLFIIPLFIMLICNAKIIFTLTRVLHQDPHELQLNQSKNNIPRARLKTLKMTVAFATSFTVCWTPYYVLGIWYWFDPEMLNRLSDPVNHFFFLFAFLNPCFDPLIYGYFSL
Method in brief: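 HEK293 cells stably expressing human GnRHR were dye-loaded for 1 h at 37 C. Compound was added in agonist mode and fluorescence (Ex/Em 480/540) recorded kinetically for 3 min. Fifteen concentrations, triplicates.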

[4] = biological target: KiSS-1 receptor (Homo sapiens) (UniProt Q969F8); assay: Human kisspeptin (KISS1R) small molecule agonists, calcium flux assay in KISS1R-HEK293 cells (AID 1920064; active = well fitted curve in the direction sought with a large enough effect in the repeat runs; an effect the other way counts as inactive or inconclusive)
Chain of KiSS-1 receptor (Homo sapiens) (Q969F8 whole entry, looked up): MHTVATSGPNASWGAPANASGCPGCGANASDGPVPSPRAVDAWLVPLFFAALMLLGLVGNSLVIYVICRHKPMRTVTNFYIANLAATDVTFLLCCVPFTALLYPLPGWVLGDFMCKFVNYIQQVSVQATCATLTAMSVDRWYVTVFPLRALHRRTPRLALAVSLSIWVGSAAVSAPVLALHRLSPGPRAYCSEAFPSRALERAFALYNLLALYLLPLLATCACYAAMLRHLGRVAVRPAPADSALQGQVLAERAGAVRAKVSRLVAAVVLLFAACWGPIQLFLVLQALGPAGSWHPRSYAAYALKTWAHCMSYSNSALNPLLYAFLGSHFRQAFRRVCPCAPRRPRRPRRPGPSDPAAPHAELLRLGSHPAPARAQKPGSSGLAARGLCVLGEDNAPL
Method in brief: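 HEK293 cells stably expressing human KISS1R were loaded with calcium dye for 1 h at 37 C, then given compound; fluorescence (Ex/Em 480/540) was read kinetically for 3 min. Fifteen concentrations, triplicate.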

[5] = p53 small molecule agonists, cell-based qHTS assay with human liver microsomes (AID 1963577);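 note: p53 response element beta-lactamase reporter cells with liver microsomes plus NADPH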
Method in brief: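 Reporter activation was measured by LiveBLAzer fluorescence intensity in p53RE-bla cells, which had been exposed to compounds for 16 h at 37 C alongside 0.5 mg/mL human liver microsomes and 0.5 mg/mL NADPH (final concentrations).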

[6] = p53 small molecule agonists, cell-based qHTS assay with human liver microsomes: qHTS cell viability counter screen (AID 1963579); note: nearly all actives have a fitted effect of over 45% in size
Method in brief: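 HLM-supplemented (0.5 mg/mL final) and NADPH-supplemented (0.5 mg/mL final) p53RE-bla cultures, 4,000 cells per well, were dosed with compounds in DMSO for 16 h at 37 C; luminescent ATP detection (CellTiter-Glo, 30 min, room temperature) quantified surviving cells.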

[7] = p53 small molecule agonists, cell-based qHTS assay with rat liver microsomes: qHTS cell viability counter screen (AID 1963580); note: nearly all actives have a fitted effect of over 45% in size
Method in brief: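 Viability is assessed in parallel with the p53 reporter read: HCT-116 p53RE-bla cells receive compounds plus rat microsomes and NADPH (0.5 mg/mL final apiece), incubate 16 h at 37 C, and then CellTiter-Glo luminescence is recorded.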

[8] = p53 small molecule agonists, cell-based qHTS assay: qHTS cell viability counter screen (AID 1963581); note: nearly all actives have a fitted effect of over 45% in size
Method in brief: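 p53RE-bla HCT-116 cells, compounds added 5 h after plating and incubated 16 h at 37 C. Cytotoxicity measured in the same wells as intracellular ATP by CellTiter-Glo luminescence after 30 min at room temperature.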

[9] = p53 small molecule agonists, cell-based qHTS assay (AID 1963582; active = well fitted activation curve with a large enough effect in the signal ratio in the repeat runs, not every such curve was filed as active; the % refers to the signal ratio)
Method in brief: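 p53RE-bla reporter cells, compounds added in DMSO after 5 h plating, incubated 16 h at 37 C. Beta-lactamase read via 2 h room-temperature LiveBLAzer B/G FRET substrate, fluorescence intensity.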

[10] = biological target: 5-hydroxytryptamine receptor 2A (Homo sapiens) (UniProt P28223); assay: 5-hydroxytryptamine receptor 2A (HTR2A) small molecule antagonists, cell-based qHTS assay (AID 1963586); note: nearly all actives have a fitted effect of over 45% in size
Chain of 5-hydroxytryptamine receptor 2A (Homo sapiens) (P28223 whole entry, looked up): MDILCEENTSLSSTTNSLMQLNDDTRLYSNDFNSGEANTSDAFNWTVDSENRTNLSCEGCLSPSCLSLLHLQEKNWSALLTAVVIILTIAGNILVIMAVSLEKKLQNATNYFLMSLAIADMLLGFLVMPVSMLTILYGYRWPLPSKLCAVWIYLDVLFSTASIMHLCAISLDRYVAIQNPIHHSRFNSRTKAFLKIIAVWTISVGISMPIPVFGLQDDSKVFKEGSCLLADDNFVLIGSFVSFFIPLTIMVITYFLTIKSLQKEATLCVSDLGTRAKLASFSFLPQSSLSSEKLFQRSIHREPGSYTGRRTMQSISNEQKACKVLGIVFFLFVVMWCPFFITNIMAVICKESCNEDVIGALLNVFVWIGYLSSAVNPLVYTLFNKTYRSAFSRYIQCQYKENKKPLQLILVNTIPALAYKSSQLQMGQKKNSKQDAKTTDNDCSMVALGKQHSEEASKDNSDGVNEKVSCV
Method in brief: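 Antagonist-mode intracellular calcium assay: DOI (4 nM) added after 5 min compound pre-incubation at room temperature to dye-loaded HTR2A-CHO cells. Fluorescence followed for 3 min, sampled every second.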

[11] = biological target: 5-hydroxytryptamine receptor 2A (Homo sapiens) (UniProt P28223); assay: 5-hydroxytryptamine receptor 2A (HTR2A) small molecule agonists, cell-based qHTS assay (AID 1963587); note: nearly all actives have a fitted effect of over 30% in size
Method in brief: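 CHO cells stably expressing human HTR2A, plated 18 h, loaded with calcium dye 1 h at 37 C. Agonist mode: compounds added and intracellular calcium fluorescence recorded kinetically for 2 min at 1 sec intervals.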

[12] = biological target: Muscarinic acetylcholine receptor M1 (Homo sapiens) (UniProt P11229); assay: Cholinergic receptor muscarinic 1 (CHRM1) small molecule antagonists, cell-based qHTS assay (AID 1963588); note: nearly all actives have a fitted effect of over 40% in size; note: potency is the fitted concentration of half-maximal effect
Chain of Muscarinic acetylcholine receptor M1 (Homo sapiens) (P11229 whole entry, looked up): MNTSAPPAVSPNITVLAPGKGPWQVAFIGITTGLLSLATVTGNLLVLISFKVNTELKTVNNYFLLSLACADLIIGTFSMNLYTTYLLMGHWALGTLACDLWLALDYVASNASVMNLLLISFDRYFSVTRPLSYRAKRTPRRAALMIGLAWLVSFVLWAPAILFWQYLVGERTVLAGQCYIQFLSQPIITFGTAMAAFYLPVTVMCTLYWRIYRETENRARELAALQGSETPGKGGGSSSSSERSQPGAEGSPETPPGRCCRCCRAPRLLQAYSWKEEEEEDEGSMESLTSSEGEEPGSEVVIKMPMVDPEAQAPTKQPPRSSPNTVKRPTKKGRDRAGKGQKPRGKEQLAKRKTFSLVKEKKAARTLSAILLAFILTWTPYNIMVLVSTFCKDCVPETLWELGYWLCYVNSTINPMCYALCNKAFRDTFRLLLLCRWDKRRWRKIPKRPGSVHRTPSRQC
Method in brief: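 CHRM1-CHO calcium-flux assay, antagonist mode. Cells were seeded 18 h, dye-loaded 1 h at 37 C and given compound for 5 min at RT, then acetylcholine was added at 50nM. FDSS fluorescence was read 3 min; 15 concentrations, three runs.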

[13] = biological target: Muscarinic acetylcholine receptor M1 (Homo sapiens) (UniProt P11229); assay: Cholinergic receptor muscarinic 1 (CHRM1) small molecule agonists, cell-based qHTS assay (AID 1963589); note: nearly all actives have a fitted effect of over 35% in size
Method in brief: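 CHO cells stably expressing human CHRM1 were loaded with calcium dye for 1 h at 37 C, then compound was added in agonist mode. Intracellular calcium fluorescence was followed kinetically at 1 s intervals. Fifteen concentrations were tested in three independent runs.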

[14] = cAMP Responsive Elements (CRE) small molecule agonists, cell-based qHTS assay (AID 1963590)
Method in brief: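 CRE-bla HEK 293T cells, 2,000/well in DMEM with 10% dialyzed FBS and 25 mM HEPES, pre-incubated 18 h at 37 C, then exposed to compound 3 h at 37 C. Beta-lactamase reporter read with LiveBLAzer B/G FRET substrate after 2 h at room temperature.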

[15] = cAMP Responsive Elements (CRE) small molecule antagonists, cell-based qHTS assay (AID 1963591; active = well fitted inhibition curve with a large enough effect in the signal ratio in the repeat runs, not every such curve was filed as active; the % refers to the signal ratio)
Method in brief: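 CRE-bla HEK293T cells plated 18 h, then given compound plus NKH477 at 0.25 uM final for 3 h at 37C. Beta-lactamase reporter read with LiveBLAzer B/G FRET substrate after 2 h at room temperature.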

[16] = biological target: Beta-2 adrenergic receptor (Homo sapiens) (UniProt P07550); assay: Adrenergic beta2 receptor (ADRB2) small molecule antagonists, cell-based qHTS assay (AID 1963592); note: series mostly up to about 92 µM; nearly all actives have a fitted effect of over 50% in size
Chain of Beta-2 adrenergic receptor (Homo sapiens) (P07550 whole entry, looked up): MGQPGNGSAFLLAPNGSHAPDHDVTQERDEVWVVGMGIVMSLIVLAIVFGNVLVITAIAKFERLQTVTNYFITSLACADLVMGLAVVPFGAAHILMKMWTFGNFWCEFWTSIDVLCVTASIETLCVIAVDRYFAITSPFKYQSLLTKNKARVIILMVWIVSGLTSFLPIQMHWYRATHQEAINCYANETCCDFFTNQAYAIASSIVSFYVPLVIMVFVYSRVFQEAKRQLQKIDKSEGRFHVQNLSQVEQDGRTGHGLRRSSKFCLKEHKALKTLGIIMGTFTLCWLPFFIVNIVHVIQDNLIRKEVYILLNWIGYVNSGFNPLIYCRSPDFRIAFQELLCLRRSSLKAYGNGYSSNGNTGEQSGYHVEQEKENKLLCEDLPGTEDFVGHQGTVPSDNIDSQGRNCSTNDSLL
Method in brief: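 Cells (CHO, stable ADRB2 overexpression) incubated 18-20hr at 37C; compounds added from DMSO; agonist mix (1nM isoproterenol, 100uM IBMX, 25uM Ro-20-1724) added; 0.5hr RT; d2-cAMP and anti-cAMP-cryptate added; 1hr RT; 665/615 nm read.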

[17] = biological target: Beta-2 adrenergic receptor (Homo sapiens) (UniProt P07550); assay: Adrenergic beta2 receptor (ADRB2) small molecule agonists, cell-based qHTS assay (AID 1963593);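 note: CHO cells stably overexpressing human ADRB2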
Method in brief: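 CHO cells stably over-expressing ADRB2 were plated overnight at 37C, then dosed with compounds plus a stimulation mix containing 100uM IBMX and 25uM Ro-20-1724 for 0.5hr at room temperature. cAMP was measured by HTRF competition, 1hr.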

[18] = biological target: D(2) dopamine receptor (Homo sapiens) (UniProt P14416); assay: Dopamine D2 receptor (DRD2) small molecule agonists, cell-based qHTS assay (AID 1963594); note: nearly all actives have a fitted effect of over 35% in size
Chain of D(2) dopamine receptor (Homo sapiens) (P14416 whole entry, looked up): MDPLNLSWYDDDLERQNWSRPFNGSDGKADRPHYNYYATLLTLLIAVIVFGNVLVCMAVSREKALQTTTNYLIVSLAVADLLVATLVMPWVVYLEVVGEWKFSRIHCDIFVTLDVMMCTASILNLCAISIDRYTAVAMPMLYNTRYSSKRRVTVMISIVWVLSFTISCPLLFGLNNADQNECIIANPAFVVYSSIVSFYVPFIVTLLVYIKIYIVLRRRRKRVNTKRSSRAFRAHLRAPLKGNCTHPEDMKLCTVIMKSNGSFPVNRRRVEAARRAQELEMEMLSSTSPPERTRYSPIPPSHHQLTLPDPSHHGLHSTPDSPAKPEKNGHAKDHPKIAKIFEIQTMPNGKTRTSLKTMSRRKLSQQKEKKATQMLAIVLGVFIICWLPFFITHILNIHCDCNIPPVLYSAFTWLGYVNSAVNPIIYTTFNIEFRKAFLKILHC
Method in brief: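 HEK293 cells stably expressing human DRD2, pre-treated with PDE inhibitor Ro20-1724 (0.1 mM final) and compound 10 min at room temperature, then stimulated with NKH477 (200nM […]) for 30 min. cAMP read by HTRF (665/620 nm).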

[19] = biological target: D(2) dopamine receptor (Homo sapiens) (UniProt P14416); assay: Dopamine D2 receptor (DRD2) small molecule antagonists, cell-based qHTS assay (AID 1963595; active = well fitted inhibition curve with a large enough effect in the signal ratio in the repeat runs, with a control signal flat; the % refers to the signal ratio)
Method in brief: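 Antagonism was scored as restored cAMP in HEK293-DRD2 cells. These cells were stimulated with 200 nM NKH477 and 12 nM quinpirole for 30 min at room temperature, in the presence of 0.1 mM Ro20-1724.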

[20] = G protein-coupled receptor (GPCR) small molecule agonists, calcium flux assay: HEK293 wild type cell line counter screen (AID 1920065)
Method in brief: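 Wild-type HEK293 cells plated 18 h, loaded with calcium dye 1 h at 37 C, then compounds added in agonist mode (ATP as positive control). Kinetic fluorescence Ex/Em 480/540 recorded 3 min at 1 sec intervals; 15 concentrations, triplicate.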

| Structure (SMILES) | Potency [1] | Potency [2] | Potency [3] | Potency [4] | Potency [5] | Potency [6] | Potency [7] | Potency [8] | Potency [9] | Potency [10] | Potency [11] | Potency [12] | Potency [13] | Potency [14] | Potency [15] | Potency [16] | Potency [17] | Potency [18] | Potency [19] | Potency [20] |
| --- | --- | --- | --- | --- | --- | --- | --- | --- | --- | --- | --- | --- | --- | --- | --- | --- | --- | --- | --- | --- |
| Cc1cccc(C)c1NC(=O)CN1CCCCCC1 | inactive | inactive | inactive | inactive | inactive | inactive | inactive | inactive | inactive | inactive | inactive | inactive | inactive | inactive | inactive | inactive | inactive | inactive | inactive |  |
| CC(C)CNCC(C)C | inactive | inactive | inactive | inactive | inactive | inactive | inactive | inactive | inactive | inactive | inactive | inactive | inactive | inactive | inactive | inactive |  | inactive | inactive |  |
| C[Si](C)O[Si](C)C | inactive | inactive | inactive | inactive | inactive | inactive | inactive | inactive | inactive | inactive | inactive | inactive | inactive | inactive | inactive | inactive | inactive | inactive | inactive |  |
| C#C[C@]1(O)CC[C@H]2[C@@H]3CCC4=CC(=O)CC[C@@H]4[C@H]3CC[C@@]21C | inactive | inactive | inactive | inactive |  |  |  |  |  |  |  |  |  |  | inactive | inactive | inactive | inactive | inactive | inactive |
| COc1ccc2cc3[n+](cc2c1OC)CCc1cc2c(cc1-3)OCO2 | 4.22 µM (active) | inactive | inactive | inactive | inactive | inactive | inactive | inactive |  |  |  |  |  |  |  |  |  |  |  |  |
| CC(CN1c2ccccc2Sc2ccccc21)N(C)C (stereo unspecified) | inactive | inactive | inactive | inactive | inactive | inactive | inactive |  | inactive |  |  |  |  | inactive | inactive | inactive |  | inactive | inactive |  |
| C=C(C)C(=O)OCCCCCCCC(C)C | inactive | inactive | inactive | inactive | inactive | inactive | inactive | inactive | inactive |  | inactive | inactive | inactive | inactive | inactive | inactive |  | inactive | inactive |  |
| CC(C)(c1ccc(O)cc1)c1ccc(O)cc1 | inactive | inactive and 62.2 µM (active) | inactive | inactive | inactive | inactive | inactive | inactive |  |  |  |  |  | inactive | inactive | inactive |  | inactive | inactive |  |
| C(=C\c1ccccc1)/c1ccccc1 | inactive | inactive | inactive | inactive | inactive | inactive | inactive | inactive | inactive | inactive | inactive |  | inactive | inactive | inactive | inactive | inactive | inactive | inactive |  |
| CC(C)CCOC(=O)c1ccccc1 | inactive | inactive | inactive | inactive | inactive | inactive | inactive | inactive | inactive | inactive | inactive |  | inactive | inactive | inactive | inactive |  | inactive | inactive |  |
| N#CC1(O)CCCCC1 | inactive | 61.6 µM (active) | inactive | inactive | inactive | inactive | inactive |  | inactive | inactive | inactive | inactive | inactive | inactive | inactive | inactive | inactive | inactive | inactive |  |
| CC(C)(O)C(=O)c1ccc(OCCO)cc1 | inactive | inactive | inactive | inactive | inactive |  | inactive | inactive | inactive | inactive | inactive | inactive | inactive | inactive | inactive | inactive |  | inactive | inactive |  |
| CC/C=C/CCO | inactive | inactive | inactive | inactive | inactive |  | inactive | inactive | inactive | inactive | inactive | inactive |  | inactive | inactive | inactive | inactive | inactive | inactive |  |
| COC(=O)c1ccccc1C(=O)c1ccc(OCCN2CCCCC2)cc1 | inactive | inactive | inactive | inactive | inactive | inactive | inactive | inactive |  | inactive | inactive | 0.0365 µM (active) | inactive | inactive | inactive | inactive |  | inactive | inactive |  |
